# In ChEMBL document CHEMBL4513216, “Probing the Open Global Health Chemical Diversity Library for Multistage-Active Starting Points for Next-Generation Antimalarials” (ACS Infect Dis, 2020):
# The whole screen tested about 69,000 compounds, of which about 8,600 (12%) showed an effect of 50% or more. The full list was thinned out, with strong results kept by preference.
# Tested on: Plasmodium berghei
# Test: Screen against P. berghei liver stage (PbLuc), transformed with Luciferase, at 10uM
# Assay type: functional, HepG2
# Conditions: tested at 10 uM
row,SMILES,INHIBITION
1,Cc1cc(C(=O)Nc2ccc(-c3nnc(N(C)C)o3)cc2)oc1C,22.1%
2,CC(NCc1ccccc1Cl)c1ccc2[nH]c(=O)[nH]c2c1 (stereo not given),40.9%
3,Cc1nc(N2CCOCC2)nc2c1CN(CC(=O)N(C)C)CC2,16.8%
4,O=C(c1c[nH]nn1)N1CCN(C(c2ccccc2)C(F)(F)F)CC1 (stereo not given),-10.9%
5,N#CC1Sc2nnc(-c3ccccc3Br)n2N=C1N (stereo not given),16.2%
6,CC(C)n1nc(CNc2ncccn2)c2c1CN(C1CCOCC1)CC2,-18.2%
7,Cc1cc2nc(C(C)C)cc(NCC(c3ccccn3)N(C)C)n2n1 (stereo not given),28%
8,COC(=O)C1CCN(C(=O)Cn2ccc(-c3ccccc3)n2)CC1,-35%
9,CCCN1CCC(Cc2noc(-c3[nH]cnc3C)n2)CC1,-1.85%
10,CC(C)N(Cc1ccc(C#N)cc1)C(=O)Nc1ccncc1,44%
11,COCc1nc(N2CC[C@H](N(C)C)C2)c2cnn(C)c2n1,-15.8%
12,O=C(c1ccc[nH]1)N1CCc2ccc(S(=O)(=O)N3CCOCC3)cc2C1,6.99%
13,Cc1cc(C(=O)N(C)Cc2ccccc2OCC(C)C)cc(=O)[nH]1,58.1%
14,CCCc1nc(C)c(CNc2nc(C)nc3onc(C)c23)s1,81.4%
15,Cc1cccc(CN2CCC(n3cc(CCO)nn3)CC2)c1C,53.3%
16,Cn1nc(C2CCCN(Cc3cccs3)C2)c2nccnc21 (stereo not given),-0.902%
17,N[C@@H]1c2ccccc2C2(CCN(c3cc(C(F)(F)F)ccn3)CC2)[C@H]1O,58.8%
18,CC(C)c1noc(CN(Cc2ccccc2)C2CC2)n1,54.5%
19,CC(C)OCc1ccccc1CNC(=O)C(C)(C)C,68.6%
20,COc1ccc2cc(C3CN(C(=O)COC(C)C)CCO3)ccc2c1 (stereo not given),69.15%
21,COc1nn(C)cc1C(=O)N1CCC(c2nnc(C(C)C)o2)CC1,37.5%
22,CS(=O)(=O)N1CCN(Cc2cccs2)CC(C(N)=O)C1 (stereo not given),8.72%
23,CC(C)Oc1ncccc1CNC(=O)N1CCCC1c1ccsc1 (stereo not given),31.2%
24,COc1ccc(CNC(=O)NCC(=O)NC2CC2)c(C(F)(F)F)c1,26.6%
25,O=C1N(CC2CCCCC2)CCCC1(O)CN1CCc2[nH]ncc2C1 (stereo not given),68.8%
26,Cn1ncc(N2CCC(CNC(=O)[C@@H](N)c3ccccc3)CC2)cc1=O,-12.4%
27,CC1(C(=O)N2CCOCC2)CN(CC2CCOCC2)CCO1 (stereo not given),7.25%

row,SMILES,INHIBITION
1,CCN(Cc1nc(C)no1)C(=O)C1CC(=O)N(Cc2cccnc2)C1 (stereo not given),15.6%
2,CC(Oc1cccc(Cl)c1)C(=O)Nc1cnn(CCN(C)C)c1 (stereo not given),60%
3,COCCNC(=O)[C@H]1C[C@@H]2CCN(CCc3ccccc3)C[C@@H]2O1,22.9%
4,Cc1cc(C)nc(N2CC[C@H](Oc3ccccc3F)[C@@H](O)CC2)n1,42.6%
5,NC(=O)Cn1cc(NC(=O)N2CCCCCC2)cn1,2.5%
6,Fc1cnc(N2CC[C@@H]3OC(COCc4cccnc4)CC[C@@H]32)nc1 (stereo not given in full),37.8%
7,Cc1ccc(C(=O)Nc2ccc(N3CCC(O)CC3)c(C#N)c2)s1,17.6%
8,Cc1cc(NC(=O)C2CN(Cc3ccccc3)CCO2)ccn1 (stereo not given),96.2%
9,O=S(=O)(NCc1cn2ccccc2n1)N1CCOCC1,-38.6%
10,Cn1cc(CN2CCn3cc(CNC(=O)c4cccn4C)nc3C2)cn1,62.6%
11,COC(=O)c1ccc(C)c(N2CCNC2=O)c1,34%
12,CCN(C)C[C@@H]1CN(S(=O)(=O)c2cccc(Cl)c2)C[C@@H]1CO,57.6%
13,COCCCNC(=O)CN(C)C(=O)c1cc(Cl)ccc1O,-15.8%
14,Cc1ccc(C(=O)N2CC[C@H]3[C@H]2CCN3CC2CCOCC2)cn1,57.9%
15,COC(=O)CN(CC1CCOC1)C1CC1 (stereo not given),50.5%
16,Cn1ccnc1N1CCN(C(=O)Cc2ccc(Cl)cc2)CC1,-17.2%
17,O=C(c1ccnnc1)N1CCN2C[C@H](Oc3cccnc3)C[C@H]2C1,-10.2%
18,O=S(=O)(NCCn1cc(C2CCCNC2)nn1)c1ccc(Cl)cc1 (stereo not given),35.4%
19,CC(C)Nc1ncnc2c1CCNCC2,43.8%
20,CN(CCCN1CCCCCC1)C(=O)c1ccccc1NCC(=O)O,14.9%
21,CCCn1cc(S(=O)(=O)N(C)Cc2nonc2C)c(C)n1,3.48%
22,Cc1cc(C)cc(OCCN(C)Cc2ccc(S(=O)(=O)N(C)C)o2)c1,7.39%
23,Cc1ccc(CN2CCC3(CC2)OC(C(=O)N(C)C)c2ccccc23)o1 (stereo not given),34%
24,COCCNC(=O)Nc1ccc(-n2cncn2)c(C(F)(F)F)c1,21.8%
25,CC(C)CC(=O)N1C[C@H]2CCCN(S(=O)(=O)c3ccc(Cl)s3)[C@H]2C1,-29.9%
26,COc1ccc(Cl)cc1S(=O)(=O)N(C)CC(N)=O,23.5%
27,COc1ccc(CC(=O)NC2(C#N)CCOCC2)c(Cl)c1,-8.4%

row,SMILES,INHIBITION
1,CS(=O)(=O)N1CCC2(CC1)CN(CC1CC1)CC21CCNC1=O (stereo not given),3.81%
2,Cc1ccc2c(c1)SCC(=O)N2Cc1noc(C2CC2)n1,-0.578%
3,O=C(NCC1CCOCC1)[C@@H]1C[C@@H]2CCN(Cc3ccco3)C[C@H]2O1,2.74%
4,Cc1cc(NC(=O)CNC2CCc3nc(C(C)C)nn3C2)no1 (stereo not given),-7.31%
5,Cc1ccsc1CNCc1c(C(C)C)nn(C)c1N1CCOCC1,9.52%
6,O=C(CCc1ccccc1)N1CCC(N2CCNC2=O)CC1,2.61%
7,Cc1cc(C(=O)N2C[C@@H]3CC[C@H]2CN(Cc2ccccn2)C3)nc(C)n1,4.59%
8,CN(Cc1csc(-c2cccs2)n1)CC(O)CO (stereo not given),51.5%
9,CN1CCO[C@@H]2CN(C(=O)c3ccc4[nH]ccc4c3)CC[C@@H]2C1,43%
10,COCCCC1CCCCN1Cc1cn2cc(C)ccc2n1 (stereo not given),-17.2%
11,Cc1cc(N2CCN(CC(=O)N(C)C)CC2)nc(-c2ccncc2)n1,4.74%
12,O=C(NCc1cccnc1N1CCCCC1)c1cccs1,7.12%
13,O=C(NC1CC1)C1[C@H]2CN(Cc3ccc(-c4cc[nH]n4)s3)C[C@@H]12 (stereo not given in full),33.3%
14,Cc1csc(CN2CC[C@@](O)(C3CCOCC3)[C@H](C)C2)n1,9.55%
15,COCCN(Cc1ccc(C)cc1)Cc1nccn1C,43.4%
16,Cc1nc(N(C)C)nc(C)c1NC(=O)c1ccccc1F,64.3%
17,Cc1ccc(C)c(OCCC(=O)N2CCCN(CC(N)=O)CC2)c1,-79.3%
18,O=C(O)CCC(=O)Nc1nn(Cc2ccccc2Cl)cc1Cl,19.3%
19,CS(=O)(=O)N1CCO[C@@H]2CN(C(=O)Cc3cccs3)CC[C@@H]2C1,16.8%
20,c1cncc(-c2noc(CNCC3CCCN3c3cccnn3)n2)c1 (stereo not given),-7.81%
21,CC(=O)N[C@@H]1CN(C(=O)c2cccc(C(F)(F)F)c2)C[C@H]1O,-4.1%
22,COc1cccc(Cc2nnc(SCCS(C)(=O)=O)o2)c1,49.1%
23,COCCC(=O)N1CCC(c2ncncc2-c2ccnc(N)c2)C1 (stereo not given),0.696%
24,CC(C)N1[C@H](Cn2cncn2)C[C@@H]2CN(c3ncccn3)CC[C@@H]21,20.1%
25,Cn1cnc(S(=O)(=O)N2C[C@H]3CC[C@@H](C2)N(Cc2cscn2)C3=O)c1,10.5%
26,COCc1ncn(Cc2nc(-c3ccc(OC)cc3F)oc2C)n1,8.86%
27,Cc1ccc2c(c1)CCCN2C(=O)c1cncc(Br)c1,6.88%

row,SMILES,INHIBITION
1,O=c1oc2ccccc2n1CCCN1CCCC1c1ccc(O)cc1 (stereo not given),6.61%
2,CCC(C)N1C(=O)c2ccc(C(=O)NCCc3c[nH]cn3)cc2C1=O (stereo not given),53.2%
3,CSc1ccc(NC(=O)Cn2cc(N)cn2)cc1,-15%
4,COc1ccc(-n2ccc(C(=O)N(CCN(C)C)C(C)C)n2)cc1,18.2%
5,c1cc(CNCC2Cn3nncc3CO2)co1 (stereo not given),-21.7%
6,Cc1ccccc1-n1cc(-c2ccnc(N3CCCC(O)C3)n2)cn1 (stereo not given),3.06%
7,Cc1cc(-n2nc(C)nc2-c2cn(CCN)nn2)ccn1,41.5%
8,CCN(CC)c1ccc2ccc(C(=O)O)cn12,39.3%
9,Cc1nc2n(n1)CC(NCc1ccnc(-c3ccccc3)n1)CC2 (stereo not given),-15%
10,CCN(C)c1ncnc2c1CCN(C(=O)c1ccoc1C)CC2,-125%
11,Cc1cnn(C2CN(CC(O)Cn3cccn3)C2)c1 (stereo not given),36.6%
12,CCc1cc(NCc2cc3n(n2)CCCN(S(C)(=O)=O)C3)nc(C)n1,53%
13,Cc1n[nH]c(C)c1C1COCCN1C(=O)c1cccc(F)c1F (stereo not given),-0.25%
14,CCCC(=O)N1CCC(c2cc3n(n2)[C@@H](C(F)(F)F)C[C@@H](C)N3)CC1,36.4%
15,CC(C(=O)N1CCCC1)N1CCN(c2ncc(Cl)cn2)CC1 (stereo not given),13.8%
16,CCOc1nc2cnccc2n(CC(=O)NCc2ccco2)c1=O,46.7%
17,CSC(C)(C)CNC(=O)NCc1cccc(-n2cncn2)c1,-17.9%
18,CCn1ncnc1C(C)Nc1cc(C2CCNCC2)nc(C)n1 (stereo not given),-63.5%
19,N#Cc1ccccc1CN(CC(N)=O)C1CCCC1,20.9%
20,Cc1ccc(C(=O)N2CCCCC2c2[nH]ncc2S(C)(=O)=O)cn1 (stereo not given),24.8%
21,CC(C)OC(=O)N1C[C@@H]2CC[C@H]1CN(C(=O)c1ccccn1)C2,-26.4%
22,CC(O)CN1CCc2[nH]nc(C(c3ccccc3)c3ccccc3)c2C1 (stereo not given),-12.1%
23,CCN(CC)Cc1cc(=O)n2c(n1)CN(S(=O)(=O)C1CC1)CCC2,-3.26%
24,Cn1ccnc1CNCCNc1ncc(Cl)cc1Cl,1.51%
